Screening results as filed in PubChem.
An excerpt weighted towards active compounds, which were near 2.9% of everything screened.
esBAF inh = Bmi1 luciferase reporter increase in mESCs, primary screen, esBAF inhibitor project, mouse ES cells, Bmi1 luciferase knock-in, single point. 24 h; 100% = twice the neutral-well signal. reporter increase, % at 12.5 µM. actives 2% (n = 350,000). AID 602393, 2012; in the data active = activation above about 40%; inconclusive = no clear call, values can overlap the other calls;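 note: 0% = median of the plate's neutral control wells and 100% = double that signal; a rise in the Bmi1 reporter signal indicates esBAF inhibition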
Vif inh = HIV Vif self-association inhibitors, primary screen, imaging, HEK293T, single point; HEK293T cells, Vif self-association by quenched fluorescence, 24 h; inhibition, % at 7.49 µM; actives 0.35% (n = 340,000); AID 602346, 2012; in the data active = inhibition above about 50%, passing the limit was not always enough; inconclusive = no clear call, values can overlap the other calls; inactive = below about 31%
PvdQ acylase = P. aeruginosa PvdQ acylase inhibitors, primary screen, biochemical, fluorescence, plate reader and imaging, single point; purified PvdQ acylase; inhibition, % at 10 µM; actives 0.063% (n = 340,000); AID 488965, 2010; in the data active = inhibition above about 30%, passing the limit was not always enough; inconclusive = no clear call, values can overlap the other calls;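 note: 0% = vehicle neutral wells and 100% = reference inhibitor wells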
Wnt bcat act = Wnt/beta-catenin pathway activators, primary screen, cell-based, plate reader, single point | actives 1.2% (n = 300,000) | activation, % at 9.35 µM | AID 743398, 2014 | Wnt/beta-catenin reporter cell assay, activator; in the data active = activation above about 30%, passing the limit was not always enough; inconclusive = no clear call, values can overlap the other calls;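 note: 0% = neutral control wells and 100% = positive control wells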
MITF act = activators of MITF-driven TRPM1 promoter reporter, primary screen, cell-based, SK-MEL-5, luciferase, single point | SK-MEL-5 TRPM1-promoter luciferase, 24 h; % of positive control, neutral wells = 0 | activation, % at 12.5 µM | actives 0.75% (n = 300,000) | AID 588334, 2011;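 active = mean activation of at least 80% with every replicate also reaching 80%; inconclusive = mean reaches 80% but some replicate falls short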;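 note: 0% = neutral control wells and 100% = parthenolide positive control wells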
Glyco luc inh = increase of ERlucT glycosylation luciferase signal, primary screen, N-linked glycosylation inhibitor project, D54 ERlucT cells, luminescence, set 2; D54 ERlucT glycosylation luciferase reporter, 24 h; percent of 100 nM tunicamycin response; reporter increase, % at 12.5 µM; actives 0.23% (n = 360,000);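 active = mean luciferase reporter signal, scaled so untreated is 0 and the glycosylation-blocking control 100, at or above a set limit in every replicate; inconclusive = mean reaches the limit but not every replicate does; inactive = mean below the limit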;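 note: luciferase carries N-glycosylation sites so blocking glycosylation raises the light; 0% = median of neutral control wells and 100% = median of 100 nM tunicamycin wells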
* = called active by the depositor; ? = inconclusive; · = no result shown.

SMILES	esBAF inh	Vif inh	PvdQ acylase	Wnt bcat act	MITF act	Glyco luc inh
O=C(NCc1ccc2c(c1)OCO2)Nc1cccc(Cl)c1	67*	2	1	11	80*	0
COCC1CCN(C(=O)c2cc(COc3cc(C)c(Cl)c(C)c3)on2)C1 (stereo not drawn)	64*	-8	-8	20	73	0
O=C(C[C@H]1CC[C@H](NC(=O)Nc2cc(F)ccc2F)[C@H](CO)O1)NCCCN1CCOCC1	-3	·	·	·	·	·
O=C(Nc1cc(-c2ccccc2)cs1)c1ccco1	67*	-11	6	44*	110*	-2
CCCc1cc(C(=O)NCc2cccs2)no1	54*	0	-8	27	·	-1
CCc1ccc(NC(=O)CSc2nncn2-c2cccnc2)cc1	?	-6	3	9	94*	-1
CCCCN(C(=O)CCC(=O)O)C1CC(=O)N(c2ccc(OCCC)cc2)C1=O (stereo not drawn)	-4	-5	-9	·	-3	0
COCC(=O)N1[C@@H]2c3ccc(-c4ccc(F)cc4)c(=O)n3C[C@@H]2[C@@H](CO)[C@@H]1C(=O)Nc1ccccc1	3	·	·	·	·	·
O=C(Nc1cccc(-c2cn3cccnc3n2)c1)c1ccc2c(c1)OCO2	27	30	-20	·	36	6
O=[N+]([O-])c1ccc(Sc2cccc[n+]2[O-])c2nonc12	·	77*	-2	-26	-99	-24
CN(c1ccccc1)S(=O)(=O)c1cccc(NC(=O)c2cc3ccccc3oc2=O)c1	54*	-7	-10	29	28	-2
O=C(Nc1ccc(Cl)cc1Cl)NC1CCCC1	18	3	14	7	11	-1
CO[C@H]1CN(C)C(=O)c2ccc(NS(C)(=O)=O)cc2OC[C@H](C)N(CCC(F)(F)F)C[C@H]1C	0	·	·	·	·	·
C[C@@H]1CCCCO[C@@H](CN(C)C(=O)Cc2ccccc2)[C@H](C)CN([C@H](C)CO)C(=O)c2cc(NC(=O)CCC(F)(F)F)ccc2O1	17	·	·	·	·	·
O=C(N[C@@H]1CC[C@H](CC(=O)N2CCCCC2)O[C@@H]1CO)c1ccc2c(c1)OCO2	5	·	·	·	·	·
COC(=O)Nc1nnc(-c2ccccc2Cl)s1	24	2	-3	·	88*	-2
C[C@@H]1CN([C@@H](C)CO)C(=O)c2cc(C#Cc3cccnc3)cnc2O[C@@H]1CN(C)S(=O)(=O)c1ccccc1F	-4	·	·	·	·	·
Cc1ccc(S(=O)(=O)N(C)C[C@@H]2OCCCC[C@@H](C)Oc3ccc(N(C)C)cc3C(=O)N([C@@H](C)CO)C[C@H]2C)cc1	2	·	·	·	·	·
CCN1[C@@H]2Cn3c(ccc(-c4ccncc4)c3=O)[C@H]1[C@@H](C(=O)NCc1ccccc1)[C@@H]2CO	-11	·	·	·	·	·
O=C(N/N=C\c1cc2c(cc1Cl)OCO2)c1cccs1	53*	-8	-8	6	21	1
COc1cccc(CNc2ccc3c(c2)ncn3C)c1OC	21	-1	-16	6	29	5
C[C@@H]1CN([C@@H](C)CO)C(=O)c2cc(C#CC3CC3)cnc2O[C@@H]1CN(C)C(=O)c1ccccc1	0	·	·	·	·	·
O=C(Nc1ccc(F)cc1)N[C@@H]1CC[C@H](CCNS(=O)(=O)c2ccccc2F)O[C@H]1CO	3	·	·	·	·	·
COc1cccc(-c2ccc([C@H]3[C@@H](C#N)N(C(=O)c4ccccn4)[C@H]3CO)cc2)c1	0	·	·	·	·	·
N=C1N(c2ccccc2)C(=S)C(=Nc2ccccc2)N1c1ccccc1	·	3	-8	-3	-46	-3
CC=Cc1ccc2n(c1=O)C[C@@H]1[C@@H](CO)[C@H](C(=O)NCC(F)(F)F)[C@H]2N1C(=O)C1CCC1 (mixture of isomers)	-1	·	·	·	·	·
O=C(Nc1ccc(NC(=O)c2cccs2)cn1)c1ccccc1	·	-2	-7	44*	?	-8
Cn1cccc1/C=C1\SC(=O)N(c2ccccc2)C1=O	·	-9	-7	41*	95*	-4
CCOc1ccc(-c2c(C(=O)N/N=C/c3cccs3)nnn2-c2nonc2N)cc1	-4	82*	5	-1	4	1
N#C/C(=C/Nc1ccccc1)c1ccsc1	12	5	17	·	18	-1
